Inconclusive results are not listed. A call without a number means that no potency is given here. Activity calls are given as the source filed them. The call rests on the fitted dose curve; in most records, active means well fitted inhibition curve with a large enough effect; inconclusive means small, poorly fitted or top-dose-only effect; inactive means flat fitted curve, though single readings scatter.
test system: MCC-13; assay: qHTS assay to identify novel small-molecules to repurpose for Merkel cell carcinoma treatment (AID 1296009); conditions: MCC and control cell lines, CellTiter-Glo viability, 72 h; series mostly up to 46 µM; further: nearly all actives have a fitted effect of over 60% in size
Summary of the method: (§1)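 Viability readout: ATP luminescence (CellTiter-Glo) after 72 hr drug exposure at 37 degree celsius. Dose-response format was 8 points for NPC and 11 points for MIPE; data normalized to in-plate controls.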
Potency means the concentration at half of the fitted maximal effect.

Row | Compound | Potency
1 | CC(CC1c2ccccc2CCc2ccccc21)CN(C)C (configuration not stated) | inactive
2 | O=S(=O)(O)c1ccc2nc(-c3ccccc3)[nH]c2c1 | inactive
3 | CCCC(=O)c1cc(O)c(O)cc1O | inactive
4 | CC(=O)[C@@]1(O)CC[C@H]2[C@@H]3C[C@H](C)C4=CC(=O)CC[C@]4(C)[C@H]3CC[C@@]21C | inactive
5 | CCC1(c2cnc[nH]2)Cc2ccccc2C1 | inactive
6 | CC(C)OC(=O)c1cc2c(OCC(O)CNC(C)(C)C)cccc2[nH]1 (configuration not stated) | inactive
7 | CC(C)C[C@H](NC(=O)CNC(=O)[C@H](Cc1ccc(O)cc1)NC(=O)[C@H](CO)NC(=O)[C@H](Cc1c[nH]c2ccccc12)NC(=O)[C@H](Cc1cnc[nH]1)NC(=O)[C@@H]1CCC(=O)N1)C(=O)N[C@@H](CCCN=C(N)N)C(=O)N1CCC[C@H]1C(=O)NCC(N)=O (stereo in doubt) | inactive
8 | CN1CCC(Nc2ncc3ncnc(Nc4ccc(F)c(Cl)c4)c3n2)CC1 | inactive

test system: MCC-26; assay: as above; conditions: MCC and control cell lines, CellTiter-Glo viability, 72 h; series mostly up to 46 µM
Summary of the method: as §1

Row | Compound | Potency
9 | O=C(c1cc(O)c(O)c(O)c1)c1ccc(O)c(O)c1O | inactive
10 | CC[C@@H]([C@H](C)O)n1ncn(-c2ccc(N3CCN(c4ccc(OC[C@@H]5CO[C@@](Cn6cncn6)(c6ccc(F)cc6F)C5)cc4)CC3)cc2)c1=O | inactive
11 | CCOC(=O)N1CCC(Nc2ccc(Cl)cc2N)CC1 | inactive
12 | O=C(CCC1CCN(Cc2ccccc2)CC1)c1ccc2c(c1)NCCCC2 | inactive
13 | CC(=O)O[C@@H]1C(=O)O[C@@H]2[C@H]1OC(=O)[C@@H]2OC(C)=O | inactive
14 | CC(C)(c1ccc(O)cc1)c1ccc(O)cc1 | inactive
15 | CN(CC1(C)CCCO1)S(=O)(=O)c1ccc(Cl)c(S(N)(=O)=O)c1 (configuration not stated) | inactive
16 | OCc1c[nH]c2ccccc12 | inactive
17 | O=C1NCCN1CCN1CCC(c2cn(-c3ccc(F)cc3)c3ccc(Cl)cc23)CC1 | 21.1 µM (active)
18 | CCOC(=O)C1=C(C)NC(C)=C(C(=O)OCC)C1c1ccccc1/C=C/C(=O)OC(C)(C)C | inactive
19 | CC(C)=CCC/C(C)=C/CC/C(C)=C/C(=O)OCC(=O)[C@@]1(O)CC[C@H]2[C@@H]3CCC4=CC(=O)C=C[C@]4(C)[C@H]3[C@@H](O)C[C@@]21C | inactive
20 | CCOC(=O)[C@H](CCc1ccccc1)N[C@@H](C)C(=O)N(CC(=O)O)C1Cc2ccccc2C1 | inactive
21 | CC(=O)Nc1ccn(C2COC(COC(=O)c3ccccc3)O2)c(=O)n1 (configuration not stated) | inactive
22 | CCCCNc1ccc(C(=O)OCCN(CC)CC)cc1 | inactive
23 | Cc1cc(C(C)(C)C)c(O)c(C(C)(C)C)c1 | inactive
24 | CC(CC1c2ccccc2CCc2ccccc21)CN(C)C (configuration not stated) | inactive
25 | COc1ccc([C@@H]2Sc3ccccc3NC(=O)[C@@H]2O)cc1 | inactive
26 | O=S(=O)(O)c1ccc2nc(-c3ccccc3)[nH]c2c1 | inactive
27 | CCCC(=O)c1cc(O)c(O)cc1O | inactive
28 | CC(=O)[C@@]1(O)CC[C@H]2[C@@H]3C[C@H](C)C4=CC(=O)CC[C@]4(C)[C@H]3CC[C@@]21C | inactive
29 | CN1CCCN(C(c2ccccc2)c2ccc(Cl)cc2)CC1 (configuration not stated) | inactive
30 | CCCCCC(=O)O[C@]1(C(C)=O)CC[C@H]2[C@@H]3CCC4=CC(=O)CC[C@]4(C)[C@H]3CC[C@@]21C | inactive
31 | CCC1(c2cnc[nH]2)Cc2ccccc2C1 | inactive
32 | CC(C)OC(=O)c1cc2c(OCC(O)CNC(C)(C)C)cccc2[nH]1 (configuration not stated) | inactive
33 | CC(C)C[C@H](NC(=O)CNC(=O)[C@H](Cc1ccc(O)cc1)NC(=O)[C@H](CO)NC(=O)[C@H](Cc1c[nH]c2ccccc12)NC(=O)[C@H](Cc1cnc[nH]1)NC(=O)[C@@H]1CCC(=O)N1)C(=O)N[C@@H](CCCN=C(N)N)C(=O)N1CCC[C@H]1C(=O)NCC(N)=O (stereo in doubt) | inactive
34 | CN1CCC(Nc2ncc3ncnc(Nc4ccc(F)c(Cl)c4)c3n2)CC1 | inactive

test system: MKL-1; assay: as above; conditions: MCC and control cell lines, CellTiter-Glo viability, 72 h; series mostly up to 46 µM
Summary of the method: as §1

Row | Compound | Potency
35 | OC1(c2ccc(Cl)c(C(F)(F)F)c2)CCN(CCCC(c2ccc(F)cc2)c2ccc(F)cc2)CC1 | 7.5 µM (active)
36 | CC[C@@H]([C@H](C)O)n1ncn(-c2ccc(N3CCN(c4ccc(OC[C@@H]5CO[C@@](Cn6cncn6)(c6ccc(F)cc6F)C5)cc4)CC3)cc2)c1=O | inactive
37 | CCOC(=O)N1CCC(Nc2ccc(Cl)cc2N)CC1 | 21.1 µM (active)
38 | O=C(CCC1CCN(Cc2ccccc2)CC1)c1ccc2c(c1)NCCCC2 | inactive
39 | CC(C)(C)c1ccc(O)c(O)c1 | 6.86 µM (active)
40 | CC(=O)O[C@@H]1C(=O)O[C@@H]2[C@H]1OC(=O)[C@@H]2OC(C)=O | inactive
41 | CC(C)(c1ccc(O)cc1)c1ccc(O)cc1 | inactive
42 | CN(CC1(C)CCCO1)S(=O)(=O)c1ccc(Cl)c(S(N)(=O)=O)c1 (configuration not stated) | inactive
43 | O=C(Nc1ccc(Cl)cc1)Nc1ccc(Cl)c(C(F)(F)F)c1 | 21.1 µM (active)
44 | CCCCCCCCCCCCCCCCCCNC(=O)OC1CCN(C(=O)OC[C@H](COC(=O)N(Cc2cccc[n+]2CC)C(=O)c2ccccc2OC)OC)CC1 | 11.9 µM (active)
45 | O=C1NCCN1CCN1CCC(c2cn(-c3ccc(F)cc3)c3ccc(Cl)cc23)CC1 | 8.41 µM (active)
46 | CCOC(=O)C1=C(C)NC(C)=C(C(=O)OCC)C1c1ccccc1/C=C/C(=O)OC(C)(C)C | 26.6 µM (active)
47 | Nc1ccc2cc3ccc(N)cc3nc2c1 | 4.22 µM (active)
48 | CC(C)=CCC/C(C)=C/CC/C(C)=C/C(=O)OCC(=O)[C@@]1(O)CC[C@H]2[C@@H]3CCC4=CC(=O)C=C[C@]4(C)[C@H]3[C@@H](O)C[C@@]21C | inactive
49 | COc1c(C)c2c(c(O)c1C/C=C(\C)CCC(=O)OCCN1CCOCC1)C(=O)OC2 | inactive
50 | CCOC(=O)[C@H](CCc1ccccc1)N[C@@H](C)C(=O)N(CC(=O)O)C1Cc2ccccc2C1 | inactive
51 | CC(=O)Nc1ccn(C2COC(COC(=O)c3ccccc3)O2)c(=O)n1 (configuration not stated) | inactive
52 | O=C(Nc1ccc(Cl)cc1)Nc1ccc(Cl)c(Cl)c1 | 18.8 µM (active)
53 | CCCCNc1ccc(C(=O)OCCN(CC)CC)cc1 | inactive
54 | CC(=O)Oc1ccc(C2(c3ccc(OC(C)=O)cc3)Oc3ccccc3NC2=O)cc1 | inactive
55 | Cc1cc(C(C)(C)C)c(O)c(C(C)(C)C)c1 | inactive
56 | CC(CC1c2ccccc2CCc2ccccc21)CN(C)C (configuration not stated) | inactive
57 | O=S(=O)(O)c1ccc2nc(-c3ccccc3)[nH]c2c1 | inactive
58 | CC(=O)[C@@]1(O)CC[C@H]2[C@@H]3C[C@H](C)C4=CC(=O)CC[C@]4(C)[C@H]3CC[C@@]21C | inactive
59 | CCN(CC)CCOc1ccc(/C(=C(\Cl)c2ccccc2)c2ccccc2)cc1 | 23.7 µM (active)
60 | CCC1(c2cnc[nH]2)Cc2ccccc2C1 | inactive
61 | CC(C)OC(=O)c1cc2c(OCC(O)CNC(C)(C)C)cccc2[nH]1 (configuration not stated) | inactive
62 | CC(C)C[C@H](NC(=O)CNC(=O)[C@H](Cc1ccc(O)cc1)NC(=O)[C@H](CO)NC(=O)[C@H](Cc1c[nH]c2ccccc12)NC(=O)[C@H](Cc1cnc[nH]1)NC(=O)[C@@H]1CCC(=O)N1)C(=O)N[C@@H](CCCN=C(N)N)C(=O)N1CCC[C@H]1C(=O)NCC(N)=O (stereo in doubt) | inactive
